Experimental data taken from paper PMC9911399, “Two distinct binding modes provide the RNA-binding protein RbFox with extraordinary sequence specificity”.
Positions count from the first letter of the chain named. Over roughly 16,000 sequences, “ka relative to ugcaugu” has its median near 0.096; the highest 2% begin near 0.35. The sample as a whole holds a higher share of the highest values than the screen did.

T1: RBFOX1 RRM RbFoxmut (Fox-RRM*) (Homo sapiens, UniProt Q9NWB1 109-208, R118D;E147R;N151S;E152T)
T1 sequence: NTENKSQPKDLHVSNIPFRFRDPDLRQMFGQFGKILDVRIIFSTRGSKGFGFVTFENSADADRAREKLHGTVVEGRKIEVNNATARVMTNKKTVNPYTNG

B1: GGCCGCA (DNA:RNA)
RNA: GGGAGACCGGAAUUCAGAUUGUCCGGCCGCAUUAAAUCCCGUCGUAGCCACCA
DNA 1: CAATCTGAATTCCGGTCTCCC
DNA 2: TGGTGGCTACGACGGGATT
B2: CCUGUUG (DNA:RNA)
RNA: GGGAGACCGGAAUUCAGAUUGUCCCCUGUUGUUAAAUCCCGUCGUAGCCACCA
DNA 1: CAATCTGAATTCCGGTCTCCC
DNA 2: TGGTGGCTACGACGGGATT
B3: AGGGCAC (DNA:RNA)
RNA: B2 RNA with C25A, C26G, U27G, U29C, U30A, G31C
DNA 1: CAATCTGAATTCCGGTCTCCC
DNA 2: TGGTGGCTACGACGGGATT
B4: UAGCUUA (DNA:RNA)
RNA: B2 RNA with C25U, C26A, U27G, G28C, G31A
DNA 1: CAATCTGAATTCCGGTCTCCC
DNA 2: TGGTGGCTACGACGGGATT
B5: GUUAGGG (DNA:RNA)
RNA: B2 RNA with C25G, C26U, G28A, U29G, U30G
DNA 1: CAATCTGAATTCCGGTCTCCC
DNA 2: TGGTGGCTACGACGGGATT
B6: ACCGGAG (DNA:RNA)
RNA: B2 RNA with C25A, U27C, U29G, U30A
DNA 1: CAATCTGAATTCCGGTCTCCC
DNA 2: TGGTGGCTACGACGGGATT
B7: AAUUGGC (DNA:RNA)
RNA: B2 RNA with C25A, C26A, G28U, U29G, U30G, G31C
DNA 1: CAATCTGAATTCCGGTCTCCC
DNA 2: TGGTGGCTACGACGGGATT
B8: ACCACUC (DNA:RNA)
RNA: B2 RNA with C25A, U27C, G28A, U29C, G31C
DNA 1: CAATCTGAATTCCGGTCTCCC
DNA 2: TGGTGGCTACGACGGGATT
B9: CGUCCUG (DNA:RNA)
RNA: B2 RNA with C26G, G28C, U29C
DNA 1: CAATCTGAATTCCGGTCTCCC
DNA 2: TGGTGGCTACGACGGGATT
B10: UGUUAUG (DNA:RNA)
RNA: B2 RNA with C25U, C26G, G28U, U29A
DNA 1: CAATCTGAATTCCGGTCTCCC
DNA 2: TGGTGGCTACGACGGGATT
B11: UGUCAUG (DNA:RNA)
RNA: B2 RNA with C25U, C26G, G28C, U29A
DNA 1: CAATCTGAATTCCGGTCTCCC
DNA 2: TGGTGGCTACGACGGGATT
B12: UGUAUCU (DNA:RNA)
RNA: B2 RNA with C25U, C26G, G28A, U30C, G31U
DNA 1: CAATCTGAATTCCGGTCTCCC
DNA 2: TGGTGGCTACGACGGGATT
B13: UGUUAUC (DNA:RNA)
RNA: B2 RNA with C25U, C26G, G28U, U29A, G31C
DNA 1: CAATCTGAATTCCGGTCTCCC
DNA 2: TGGTGGCTACGACGGGATT
B14: GGCUAUC (DNA:RNA)
RNA: B1 RNA with C28U, G29A, C30U, A31C
DNA 1: CAATCTGAATTCCGGTCTCCC
DNA 2: TGGTGGCTACGACGGGATT
B15: UGUCCUG (DNA:RNA)
RNA: B2 RNA with C25U, C26G, G28C, U29C
DNA 1: CAATCTGAATTCCGGTCTCCC
DNA 2: TGGTGGCTACGACGGGATT
B16: GGCUAUG (DNA:RNA)
RNA: B1 RNA with C28U, G29A, C30U, A31G
DNA 1: CAATCTGAATTCCGGTCTCCC
DNA 2: TGGTGGCTACGACGGGATT
B17: UAUGUCG (DNA:RNA)
RNA: B2 RNA with C25U, C26A, U30C
DNA 1: CAATCTGAATTCCGGTCTCCC
DNA 2: TGGTGGCTACGACGGGATT
B18: CUGUAUC (DNA:RNA)
RNA: B2 RNA with C26U, U27G, G28U, U29A, G31C
DNA 1: CAATCTGAATTCCGGTCTCCC
DNA 2: TGGTGGCTACGACGGGATT
B19: CGUCAUG (DNA:RNA)
RNA: B2 RNA with C26G, G28C, U29A
DNA 1: CAATCTGAATTCCGGTCTCCC
DNA 2: TGGTGGCTACGACGGGATT
B20: UGUCAUC (DNA:RNA)
RNA: B2 RNA with C25U, C26G, G28C, U29A, G31C
DNA 1: CAATCTGAATTCCGGTCTCCC
DNA 2: TGGTGGCTACGACGGGATT

Molecular target: T1, RBFOX1 RRM RbFoxmut (Fox-RRM*)
Test: EMSA; HiTS-Eq, 1 nM pool, 10 min; buffer printed only for the single-RNA assays: 10 mM Tris pH 7.5, 150 mM NaCl, 3.4 mM EDTA, 0.001% NP-40, 30 C
Conditions: tags: His6 N-terminal (pET28a); label: 5' 32P
Procedure, shortened: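 Relative association constants, normalised to the cognate motif, were derived by comparing read counts of each RNA species with those of the control reaction. The RNA sequenced was the free fraction, separated by 8% native PAGE after a 10 min equilibration in 50 µL of 1 nM 5′-radiolabelled RNA (7 randomized nucleotides) with increasing concentrations of purified wild-type or mutant RbFox RRM.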

| Binder | binding signal |
| --- | --- |
| B1 | 0.107 KA relative to UGCAUGU |
| B2 | 0.136 KA relative to UGCAUGU |
| B3 | 0.0707 KA relative to UGCAUGU |
| B4 | 0.134 KA relative to UGCAUGU |
| B5 | 0.0712 KA relative to UGCAUGU |
| B6 | 0.0806 KA relative to UGCAUGU |
| B7 | 0.114 KA relative to UGCAUGU |
| B8 | 0.0459 KA relative to UGCAUGU |
| B9 | 0.132 KA relative to UGCAUGU |
| B10 | 1.04 KA relative to UGCAUGU |
| B11 | 0.597 KA relative to UGCAUGU |
| B12 | 0.296 KA relative to UGCAUGU |
| B13 | 0.351 KA relative to UGCAUGU |
| B14 | 0.226 KA relative to UGCAUGU |
| B15 | 0.133 KA relative to UGCAUGU |
| B16 | 0.405 KA relative to UGCAUGU |
| B17 | 0.133 KA relative to UGCAUGU |
| B18 | 0.362 KA relative to UGCAUGU |
| B19 | 0.275 KA relative to UGCAUGU |
| B20 | 0.183 KA relative to UGCAUGU |
